# Assay: calcein-AM signal in unstimulated myeloma cells – cell-based, calcein-AM fluorescence, 48 h, PK04 Diversity Set, profiling panel (AID 1166);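 further: cells grown under basal conditions without added stimulus; test concentration not given here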
# Details: RPMI8226 myeloma viability, higher = more signal
row,SMILES,z-score
1,COCCOC(=O)N1C(=O)[C@@]2(c3cc(C#CC4(O)CCCCCC4)ccc31)[C@H](C(=O)N1CCN(c3ncccn3)CC1)[C@H]1C(=O)O[C@H](c3ccccc3)[C@H](c3ccccc3)N1[C@@H]2c1ccc(OCCO)cc1,-1.9
2,CS(=O)(=O)CCOC(=O)C1=CC(CCCO)=CC(c2cccs2)N(Cc2cccc(OC(F)(F)F)c2)C=C1C(=O)OCCS(C)(=O)=O (stereo unspecified),-3.74
3,N#Cc1ccc(NN2C(C(O)c3cc(C(F)(F)F)cc(C(F)(F)F)c3)C=CC3C(=O)N(c4ccccc4)C(=O)C32)cc1 (stereo unspecified),-3.8
4,COC(=O)C1(C)C=C2C(=C(c3ccccc3)C(=O)C2C)CN1 (stereo unspecified),-1.49
5,COC(=O)CC=C[C@H](C)[C@@H](OCc1ccccc1Br)C(C)C,0.736
6,CC(=O)OC[C@H]1O[C@H](CCON=C[C@@H](C)[C@H](OCc2ccccc2)C(C)C)C=C[C@@H]1OC(C)=O,-0.5
7,CC(CCN1CCCCc2nc(C)c(C)cc21)=NOC(C)CN1CCCCc2nc(C)c(C)cc21 (stereo unspecified),-0.696
8,CCN1C(=O)[C@H]2[C@H]3[C@H](O)[C@H](O)CC(=NOCc4ccccc4)[C@@H]3CC[C@H]2C1=O,-0.714
9,CC(=O)OC[C@H]1O[C@H](CCON=C(C)CCN2CCc3nc(-c4ccccc4)c(-c4ccccc4)cc3C2)C=C[C@@H]1OC(C)=O,0.091
10,CN(C)CCCNC(=O)[C@@H]1c2ccccc2C(=O)N(Cc2cc(F)cc(C(F)(F)F)c2)[C@H]1c1ccc(CO)cc1,0.606
11,CC(CCC(=O)OC[C@H]1O[C@H](C#Cc2ccccc2)C=C[C@@H]1Oc1ccc(C)cc1)=NOC[C@@H](O)[C@H]1O[C@@H]2OC(C)(C)O[C@@H]2[C@H]1O,-1.53
12,CC(C)N1CC=CC23O[C@@H]4C=CCCOC(=O)C4[C@H]2C(=O)N(CCCCCCO)[C@@H]3C1=O (stereo partly specified),0.788
13,O=C1[C@H]2[C@H]3[C@H](O)[C@H](O)CC(=NOC[C@@H](O)COCc4ccco4)[C@H]3CC[C@H]2C(=O)N1C1CCCCC1,-1.01
14,CO[C@@H]1COC(=O)CCC[C@@H](C)[C@H](OC)COC(=O)CCC[C@H]1C,0.239
15,O=C1NC(=O)C2C1C=CC(C(O)Cc1ccccc1)N2Nc1ccccn1 (stereo unspecified),-0.87
16,CC(C)(C)OC(=O)CC[C@]1(C(=O)NCc2ccccc2)N=C(c2ccc(OCCCO)cc2)O[C@H]1c1ccccc1,-1.14
17,CC(C)(C)OC(=O)CC[C@]1(C(N)=O)COC(c2ccc(OCCCO)cc2)=N1,-0.881
18,CC(C)CON=C1C[C@@H](O)[C@@H](O)[C@@H]2[C@@H]3C(=O)N(Cc4ccccc4)C(=O)[C@@H]3CC[C@@H]12,-0.129

row,SMILES,z-score
1,C=CCOC(=O)[C@H]1[C@@H]2C(=O)O[C@@H](c3ccccc3)[C@@H](c3ccccc3)N2[C@@H](c2ccc(OCCOC(=O)[C@H]3C[C@H]4C(=O)N[C@@H](Cc5ccccc5)C(=O)N4[C@H]3c3ccc(O)cc3)cc2)[C@]12C(=O)Nc1ccccc12,-0.216
2,O=C1[C@H]2[C@H]3[C@H](O)[C@H](O)CC(=NOCc4ccccc4)[C@H]3CC[C@H]2C(=O)N1c1ccc(F)cc1F,0.471
3,COC(=O)C1=C(C)[C@@H](O)[C@@H](C)[C@H](c2c(OC)c(OC)c(C)c(OC)c2OC)O1,-0.976
4,COC(=O)[C@@]1(Cc2ccc(OC)cc2)[C@H]2c3cc(C(=O)N4CCCC4)n(Cc4cc(F)c(F)c(F)c4)c3C[C@H]2CN1C(=O)c1ccccc1,-3.11
5,CC(CCC(=O)OC[C@H]1O[C@H](C#Cc2ccccc2)C=C[C@@H]1Oc1ccc(C)cc1)=NO[C@@H](C)c1cn([C@H](CO)Cc2ccccc2)nn1,-2.17
6,CC(C)NC(=O)[C@@]1(c2ccc([N+](=O)[O-])cc2)CC(=O)N(CC23CC4CC(CC(C4)C2)C3)[C@@H]1c1ccc(CO)cc1I,-4.29
7,COC(=O)[C@H](C)NC(=O)CCC1CC(OC(=O)NCCc2ccc(F)cc2)CC2(CCCC(COC(=O)NCCc3ccc(Cl)cc3)O2)O1 (stereo partly specified),-0.227
8,C=C(CCCC)C(=O)CC[C@@H](OC(C)=O)c1cccc(OCCO)c1,-2.28
9,CCOC(=O)[C@H](CC(C)C)NC(=O)CCC1CC(OC(=O)NCc2cccc3ccccc23)CC2(CCCC(COC(=O)NCCc3ccccc3OC)O2)O1 (stereo partly specified),-0.407
10,CCCCCN1CC=CC23O[C@@H]4C=CCOC(=O)[C@@H]4[C@H]2C(=O)N(C(CO)C(C)C)[C@@H]3C1=O (stereo partly specified),0.12
11,CCOC(=O)[C@H](CC(C)C)NC(=O)CCC1CC(OC(=O)NCc2cccc3ccccc23)CC2(CCCC(COC(=O)NCCN3CCOCC3)O2)O1 (stereo partly specified),-0.275
12,Cc1ccc(F)cc1S(=O)(=O)N[C@@H]1CCN(Cc2ccc(CC(C)C)cc2)C1,-3.56
13,O=C1[C@H]2[C@H]3[C@H](O)[C@H](O)CC(=NOC[C@@H](O)COCc4ccco4)[C@@H]3CC[C@H]2C(=O)N1c1ccc(F)cc1F,-1.11
14,CCCNC(=O)[C@@H]1c2ccccc2C(=O)N(c2ccc(C)cn2)[C@H]1c1ccc(CO)cc1,-0.0505
15,CC[C@@H](c1ccccc1)n1c(=O)n2n(c1=O)[C@H]1[C@H](O)[C@@H]3O[C@@H]3C(=NOCC=C(C)CCC=C(C)C)[C@H]1CC2,-3.74
16,CC(C)[C@@H](OCc1ccccc1)[C@H](C)C=NO[C@H](C)c1cn([C@H](CO)Cc2ccccc2)nn1,0.153
17,Cc1cc2c(c(=O)o1)[C@H](O)[C@H]1O[C@H]1C2=O,-2.96
18,COCCCNC(=O)[C@]1(Cc2ccccc2)N=C(c2ccc(OCCCO)cc2)O[C@@H]1c1ccccc1,-0.701
